Data taken from the supplement of paper PMC10849652.
Targets with a hit are over-represented here; the source holds about 8,800 in all. About 0.5% of all pairs of compound and target were hits.

Tests used:
Experiment in all cases: log2 fold change, soluble protein after heating vs DMSO (PISA); higher = thermal stabilisation; K562 lysate, 10 uM; active = over 0.2 and 3.5 SD of the protein, either way, in both replicates (recomputed)
[1] = compound: CCCS(=O)(=O)Nc1ccc(F)c(C(=O)c2c[nH]c3ncc(-c4ccc(Cl)cc4)cc23)c1F [vemurafenib]
Outline: (§1)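 To prepare the extract, K562 pellets were dounce-homogenised in PBS pH 7.4 with 1 mM MgCl2, giving crude material at 1 mg/mL protein. This was treated with 10 μM compound for 30 min, then heated in aliquots for 3 min over 48°C-58°C before pooling and addition of NP-40 to 0.5% at 4°C. Centrifugation at 21,000xg for 90 min left soluble protein in the supernatant, which TMTpro 16plex LC-MS/MS quantified with equalised channel sums. Results are log-two fold changes in thermal stability compared with solvent controls, from duplicates.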

[2] = compound: CCCS(=O)(=O)Nc1ccc(F)c(C(=O)c2c[nH]c3ncc(Cl)cc23)c1F
Outline: as §1

[3] = compound: CCN(CCCOc1ccc2c(Nc3cc(CC(=O)Nc4cccc(F)c4)[nH]n3)ncnc2c1)CCOP(=O)(O)O [barasertib]
Outline: as §1

[4] = compound: CC[C@@H]1C(=O)N(C)c2cnc(Nc3ccc(C(=O)NC4CCN(C)CC4)cc3OC)nc2N1C1CCCC1
Outline: as §1

[5] = compound: CC[C@@H]1C(=O)N(C)c2cnc(Nc3ccc(C(=O)N[C@H]4CC[C@H](N5CCN(CC6CC6)CC5)CC4)cc3OC)nc2N1C(C)C [volasertib]
Outline: as §1

[6] = compound: CCn1c(C(=O)N(C2CC2)C2CC2)cc2c3c(ncn3C)c(Nc3cc(C)n(C)n3)nc21
Outline: as §1

[7] = compound: CCn1cc(-c2ccnc3[nH]c(-c4cccc(CN(C)C)c4)cc23)c(-c2ccc(NC(=O)N(C)C)cc2)n1
Outline: as §1

[8] = compound: CN1CCC(CNc2ccc3ncc(-c4cccc(OC(F)(F)F)c4)n3n2)CC1
Outline: as §1

[9] = compound: CN1CCN(CCOc2cc(OC3CCOCC3)c3c(Nc4c(Cl)ccc5c4OCO5)ncnc3c2)CC1 [saracatinib]
Outline: as §1

[10] = compound: CN1CCN(c2nc(C3=C(c4c[nH]c5ccccc45)C(=O)NC3=O)c3ccccc3n2)CC1 [sotrastaurin]
Outline: as §1

Measured: log2 fold change

GRB10 (UniProt Q13322)
inactive: [1] 0.001 | [2] 0.051 | [3] 0.054 | [4] -0.054 | [5] -0.103 | [6] 0.012 | [7] -0.023 | [8] 0.016 | [9] -0.082 | [10] 0.028

HARS (UniProt P12081)
inactive: [1] -0.024 | [2] -0.02 | [3] -0.031 | [4] -0.049 | [5] -0.006 | [6] 0.012 | [7] 0.023 | [8] -0.01 | [9] -0.021 | [10] 0.009

HNRNPL (UniProt P14866)
inactive: [1] 0.01 | [2] 0.023 | [3] 0.021 | [4] -0.052 | [5] -0.047 | [6] 0.061 | [7] -0.012 | [8] -0.056 | [9] 0.017 | [10] 0.023

KDM6A (UniProt O15550)
inactive: [1] -0.045 | [2] 0.006 | [3] 0.017 | [4] 0.035 | [5] -0.036 | [6] -0.017 | [7] 0.089 | [8] 0.067 | [9] 0.029 | [10] -0.01

HERC2 (UniProt O95714)
Sequence of UniProt O95714 (O95714 whole entry, looked up): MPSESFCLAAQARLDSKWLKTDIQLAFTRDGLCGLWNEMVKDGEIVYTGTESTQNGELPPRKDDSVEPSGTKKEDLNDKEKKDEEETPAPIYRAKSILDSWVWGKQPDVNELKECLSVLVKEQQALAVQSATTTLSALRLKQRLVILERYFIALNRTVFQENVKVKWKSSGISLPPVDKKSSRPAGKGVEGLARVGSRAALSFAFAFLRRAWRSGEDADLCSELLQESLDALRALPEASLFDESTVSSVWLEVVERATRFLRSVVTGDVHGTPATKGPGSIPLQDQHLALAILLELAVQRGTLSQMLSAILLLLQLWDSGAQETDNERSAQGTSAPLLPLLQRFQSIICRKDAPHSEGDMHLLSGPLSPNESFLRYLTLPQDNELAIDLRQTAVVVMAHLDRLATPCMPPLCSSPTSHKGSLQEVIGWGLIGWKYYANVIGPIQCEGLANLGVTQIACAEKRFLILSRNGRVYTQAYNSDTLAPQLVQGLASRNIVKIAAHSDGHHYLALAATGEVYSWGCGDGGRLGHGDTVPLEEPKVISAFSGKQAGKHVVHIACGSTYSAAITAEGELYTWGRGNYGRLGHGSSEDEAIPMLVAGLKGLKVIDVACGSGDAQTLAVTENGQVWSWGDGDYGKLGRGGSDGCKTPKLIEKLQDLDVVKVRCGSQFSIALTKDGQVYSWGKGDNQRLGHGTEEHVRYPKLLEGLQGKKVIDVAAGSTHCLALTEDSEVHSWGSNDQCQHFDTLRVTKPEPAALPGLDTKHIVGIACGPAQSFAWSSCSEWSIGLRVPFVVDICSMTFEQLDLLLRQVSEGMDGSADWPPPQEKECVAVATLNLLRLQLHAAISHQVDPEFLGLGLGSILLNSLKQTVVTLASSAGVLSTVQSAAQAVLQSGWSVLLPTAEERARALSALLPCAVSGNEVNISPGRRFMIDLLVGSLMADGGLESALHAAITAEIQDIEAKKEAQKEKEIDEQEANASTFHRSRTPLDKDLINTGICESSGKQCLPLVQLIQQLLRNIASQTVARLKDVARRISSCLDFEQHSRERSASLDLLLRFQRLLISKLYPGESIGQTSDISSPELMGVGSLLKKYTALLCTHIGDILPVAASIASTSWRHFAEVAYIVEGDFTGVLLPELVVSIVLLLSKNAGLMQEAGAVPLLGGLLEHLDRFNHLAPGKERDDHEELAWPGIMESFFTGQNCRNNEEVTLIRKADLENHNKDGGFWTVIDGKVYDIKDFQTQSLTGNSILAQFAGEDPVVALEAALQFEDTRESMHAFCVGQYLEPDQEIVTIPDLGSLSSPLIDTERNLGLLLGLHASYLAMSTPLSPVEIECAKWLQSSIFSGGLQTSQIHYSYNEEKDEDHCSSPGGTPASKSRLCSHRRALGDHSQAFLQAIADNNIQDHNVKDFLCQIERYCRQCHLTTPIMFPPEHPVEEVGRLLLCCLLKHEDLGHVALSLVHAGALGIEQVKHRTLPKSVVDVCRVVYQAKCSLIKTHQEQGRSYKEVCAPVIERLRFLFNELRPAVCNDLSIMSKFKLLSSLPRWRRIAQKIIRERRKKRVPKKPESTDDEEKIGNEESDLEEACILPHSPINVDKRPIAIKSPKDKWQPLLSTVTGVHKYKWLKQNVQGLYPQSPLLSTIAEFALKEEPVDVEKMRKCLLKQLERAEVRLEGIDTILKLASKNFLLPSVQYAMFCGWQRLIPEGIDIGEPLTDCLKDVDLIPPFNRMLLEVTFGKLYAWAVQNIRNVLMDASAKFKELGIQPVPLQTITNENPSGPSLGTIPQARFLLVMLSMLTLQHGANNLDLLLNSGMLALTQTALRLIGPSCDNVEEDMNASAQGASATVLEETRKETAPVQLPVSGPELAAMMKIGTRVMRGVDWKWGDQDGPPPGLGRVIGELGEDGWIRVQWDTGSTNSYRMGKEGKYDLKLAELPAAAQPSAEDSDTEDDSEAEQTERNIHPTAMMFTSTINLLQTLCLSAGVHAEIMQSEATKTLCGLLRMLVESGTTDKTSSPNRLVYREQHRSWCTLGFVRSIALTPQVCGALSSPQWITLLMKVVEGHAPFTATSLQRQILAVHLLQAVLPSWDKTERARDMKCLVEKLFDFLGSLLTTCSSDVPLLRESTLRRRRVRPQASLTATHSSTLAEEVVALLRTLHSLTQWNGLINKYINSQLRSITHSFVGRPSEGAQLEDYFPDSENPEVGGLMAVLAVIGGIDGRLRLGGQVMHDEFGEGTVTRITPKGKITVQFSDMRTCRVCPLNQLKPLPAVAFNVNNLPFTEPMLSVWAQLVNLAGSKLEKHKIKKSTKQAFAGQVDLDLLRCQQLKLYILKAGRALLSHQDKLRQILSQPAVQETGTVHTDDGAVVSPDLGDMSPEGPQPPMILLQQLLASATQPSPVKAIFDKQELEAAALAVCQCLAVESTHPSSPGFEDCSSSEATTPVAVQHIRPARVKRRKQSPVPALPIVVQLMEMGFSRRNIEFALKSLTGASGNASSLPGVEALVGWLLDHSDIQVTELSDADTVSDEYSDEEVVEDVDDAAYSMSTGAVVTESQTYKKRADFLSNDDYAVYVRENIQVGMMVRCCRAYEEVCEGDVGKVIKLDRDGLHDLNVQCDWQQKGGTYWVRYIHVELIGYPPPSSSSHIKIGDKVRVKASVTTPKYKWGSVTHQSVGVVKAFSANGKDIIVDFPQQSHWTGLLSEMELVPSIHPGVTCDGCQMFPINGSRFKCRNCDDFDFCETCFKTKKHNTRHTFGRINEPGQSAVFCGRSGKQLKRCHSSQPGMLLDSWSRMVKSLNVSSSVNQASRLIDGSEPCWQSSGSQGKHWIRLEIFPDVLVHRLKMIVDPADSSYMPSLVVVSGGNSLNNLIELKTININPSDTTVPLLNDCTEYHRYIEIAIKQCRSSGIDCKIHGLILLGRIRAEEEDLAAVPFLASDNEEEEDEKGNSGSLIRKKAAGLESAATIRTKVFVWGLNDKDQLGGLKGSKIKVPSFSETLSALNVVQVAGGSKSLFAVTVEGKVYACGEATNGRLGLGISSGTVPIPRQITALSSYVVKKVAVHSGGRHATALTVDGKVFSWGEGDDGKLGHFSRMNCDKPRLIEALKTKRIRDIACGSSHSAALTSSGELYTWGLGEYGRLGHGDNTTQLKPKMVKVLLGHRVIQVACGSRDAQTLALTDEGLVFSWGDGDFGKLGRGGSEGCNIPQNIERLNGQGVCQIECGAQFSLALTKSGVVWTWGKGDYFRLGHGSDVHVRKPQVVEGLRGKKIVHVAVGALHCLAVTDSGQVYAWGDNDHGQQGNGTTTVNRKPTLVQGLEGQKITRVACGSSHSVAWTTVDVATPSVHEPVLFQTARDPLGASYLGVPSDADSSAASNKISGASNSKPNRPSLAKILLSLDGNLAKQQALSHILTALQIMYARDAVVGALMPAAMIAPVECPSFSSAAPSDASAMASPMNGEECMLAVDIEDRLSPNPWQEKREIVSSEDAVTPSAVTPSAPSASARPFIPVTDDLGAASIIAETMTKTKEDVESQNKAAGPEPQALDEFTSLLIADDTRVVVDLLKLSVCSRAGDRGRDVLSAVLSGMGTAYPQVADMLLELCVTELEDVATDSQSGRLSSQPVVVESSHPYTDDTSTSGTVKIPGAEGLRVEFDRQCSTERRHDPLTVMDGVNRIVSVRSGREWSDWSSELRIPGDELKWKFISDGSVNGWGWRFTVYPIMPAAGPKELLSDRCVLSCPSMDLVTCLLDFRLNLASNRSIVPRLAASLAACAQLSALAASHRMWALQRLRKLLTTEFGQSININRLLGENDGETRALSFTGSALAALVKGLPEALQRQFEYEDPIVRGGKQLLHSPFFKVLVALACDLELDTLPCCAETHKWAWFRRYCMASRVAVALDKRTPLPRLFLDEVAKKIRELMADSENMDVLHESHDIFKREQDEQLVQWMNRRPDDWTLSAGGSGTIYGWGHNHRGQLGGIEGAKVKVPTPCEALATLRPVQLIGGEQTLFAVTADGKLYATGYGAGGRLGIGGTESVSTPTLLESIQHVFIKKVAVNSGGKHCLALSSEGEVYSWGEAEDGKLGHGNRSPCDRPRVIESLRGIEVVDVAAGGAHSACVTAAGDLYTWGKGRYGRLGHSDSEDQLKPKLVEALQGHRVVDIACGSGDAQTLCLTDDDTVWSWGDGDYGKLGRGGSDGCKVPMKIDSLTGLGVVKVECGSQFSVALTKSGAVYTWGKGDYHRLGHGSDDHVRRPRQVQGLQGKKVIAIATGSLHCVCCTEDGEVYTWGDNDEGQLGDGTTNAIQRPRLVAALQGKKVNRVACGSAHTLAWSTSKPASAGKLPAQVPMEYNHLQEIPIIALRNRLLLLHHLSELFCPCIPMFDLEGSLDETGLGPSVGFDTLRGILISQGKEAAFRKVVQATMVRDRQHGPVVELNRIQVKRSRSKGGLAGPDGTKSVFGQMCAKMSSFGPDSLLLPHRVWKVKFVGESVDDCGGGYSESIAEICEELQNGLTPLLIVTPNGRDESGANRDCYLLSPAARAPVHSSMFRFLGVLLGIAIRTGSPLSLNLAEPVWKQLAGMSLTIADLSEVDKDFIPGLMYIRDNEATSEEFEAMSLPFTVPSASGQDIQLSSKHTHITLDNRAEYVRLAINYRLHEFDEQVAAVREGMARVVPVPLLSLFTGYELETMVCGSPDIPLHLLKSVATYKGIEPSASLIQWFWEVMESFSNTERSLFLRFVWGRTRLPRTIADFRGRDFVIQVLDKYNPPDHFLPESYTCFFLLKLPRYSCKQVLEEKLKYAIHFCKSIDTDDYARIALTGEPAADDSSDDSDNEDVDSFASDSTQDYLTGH
inactive: [1] 0.034 | [2] 0.004 | [3] 0.038 | [4] -0.038 | [5] -0.01 | [6] 0.039 | [7] 0.032 | [8] -0.021 | [9] 0.037 | [10] 0.047

HNRNPAB isoform 3 (UniProt Q99729)
inactive: [1] 0.018 | [2] -0.001 | [3] -0.003 | [4] 0.033 | [5] 0.019 | [6] 0.011 | [7] -0.096 | [8] -0.004 | [9] 0.027 | [10] -0.013

HAUS5 (UniProt O94927)
inactive: [1] 0.004 | [2] 0.048 | [3] -0.02 | [4] -0.038 | [5] -0.016 | [6] 0.026 | [7] 0.01 | [8] -0.087 | [9] -0.008 | [10] 0.03

HDAC2 (UniProt Q92769)
inactive: [1] -0.025 | [2] 0.035 | [3] 0.009 | [4] -0.012 | [5] -0.009 | [6] 0.002 | [7] -0.052 | [8] 0.055 | [9] 0.02 | [10] -0.024

IRAK4 (UniProt Q9NWZ3)
inactive: [1] -0.028 | [2] -0.005 | [3] 0.107 | [4] -0.085 | [5] -0.022 | [6] 0.063 | [7] 0.001 | [8] 0.19 | [9] 0.045 | [10] -0.022

HMBOX1 isoform 5 (UniProt Q6NT76)
inactive: [1] 0.028 | [2] -0.086 | [3] -0.001 | [4] 0.122 | [5] -0.059 | [6] -0.038 | [7] -0.043 | [8] -0.071 | [9] -0.003 | [10] -0.013

KHK isoform 2 (UniProt P50053)
Sequence of UniProt P50053 (P50053 whole entry, looked up): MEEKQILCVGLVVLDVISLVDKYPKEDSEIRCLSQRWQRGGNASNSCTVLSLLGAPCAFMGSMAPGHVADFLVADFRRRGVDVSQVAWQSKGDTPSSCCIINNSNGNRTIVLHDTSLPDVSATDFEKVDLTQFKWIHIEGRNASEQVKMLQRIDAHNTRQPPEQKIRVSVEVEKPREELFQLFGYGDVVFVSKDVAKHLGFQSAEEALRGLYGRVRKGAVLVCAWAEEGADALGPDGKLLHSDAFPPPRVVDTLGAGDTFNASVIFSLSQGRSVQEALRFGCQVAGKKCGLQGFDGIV
inactive: [1] -0.021 | [2] 0 | [3] 0.052 | [4] -0.053 | [5] 0.017 | [6] 0.076 | [8] -0.072 | [9] 0.067 | [10] 0.013
active: [7] 0.404

GNB1 (UniProt P62873)
active: [10] -0.287
inactive: [1] -0.048 | [2] 0.124 | [3] -0.016 | [4] -0.081 | [5] 0.008 | [6] -0.037 | [7] -0.072 | [8] 0.05 | [9] -0.038

GMIP (UniProt Q9P107)
inactive: [1] 0.041 | [2] 0.048 | [3] -0.024 | [4] -0.01 | [5] 0 | [6] -0.005 | [7] -0.027 | [8] -0.004 | [9] 0.007 | [10] 0.034
